Reference: PubChem BioAssay AID1159580 (chemical genetic matrix, 2015)
Among all 5,500 compounds or so, about 2,000 (36%) were called active. Inconclusive results (about 18%) are left out. Cut-off read from the data, not from the text of the source: active = normalized growth mostly below about 0.91 (no sharp cut-off); inconclusive = no clear call, values can overlap the other calls; inactive = mostly above about 0.92. The list shows a part of the results.

Assay: chemical genetic growth profiling, strain panel (AID 1159580);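 note: tested at 20 µM; growth read once vehicle control cultures reached saturation at 30 °C; 1 = growth at the plate median or of vehicle wells; lower values mean less growth of the strain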
Conditions: growth OD

Measured: normalized growth

COc1ccc(C(Cl)=C(c2ccc(OC)cc2)c2ccc(OC)cc2)cc1
inactive: S. cerevisiae deletion strains, locus YKL009W, strain mrt4, active compounds read low 1.02 | S. cerevisiae deletion strains, locus YKL068W, active compounds read low 1.02 | S. cerevisiae deletion strains, locus YKL085W, strain MDH1 (second series), active compounds read low 0.98 | S. cerevisiae deletion strains, locus YKL085W, strain MDH1, active compounds read low 0.98 | S. cerevisiae deletion strains, locus YKL160W, strain elf1, active compounds read low 0.993 | S. cerevisiae deletion strains, locus YKL190W, strain CNB1, active compounds read low 1.01 | S. cerevisiae deletion strains, locus YKR001C, strain vps1, active compounds read low 1.01 | S. cerevisiae deletion strains, locus YKR026C, strain gcn3, active compounds read low 1.01 | S. cerevisiae deletion strains, locus YKR091W, strain srl3, active compounds read low 1.04 | S. cerevisiae deletion strains, locus YLL001W, strain dnm1, active compounds read low 1.01 | S. cerevisiae deletion strains, locus YLL026W, active compounds read low 1 | S. cerevisiae deletion strains, locus YLL041C, strain sdh2, active compounds read low 1.02 | S. cerevisiae deletion strains, locus YLR027C, strain aat2, active compounds read low 1.04 | S. cerevisiae deletion strains, locus YLR039C, strain RIC1, active compounds read low 1.01 | S. cerevisiae deletion strains, locus YLR058C, strain SHM2, active compounds read low 1.02 | S. cerevisiae deletion strains, locus YLR102C, strain apc9, active compounds read low 1.02 | S. cerevisiae deletion strains, locus YLR113W, strain HOG1, active compounds read low 0.97 | S. cerevisiae deletion strains, locus YLR221C, strain rsa3, active compounds read low 0.995 | S. cerevisiae deletion strains, locus YLR258W, strain gsy2, active compounds read low 1.02 | S. cerevisiae deletion strains, locus YLR262C, strain YPT6 (second series), active compounds read low 1.07 | S. cerevisiae deletion strains, locus YLR262C, strain YPT6, active compounds read low 1.02 | S. cerevisiae deletion strains, locus YLR268W, strain sec22, active compounds read low 1.01 | S. cerevisiae deletion strains, locus YLR320W, strain mms22, active compounds read low 1.01 | S. cerevisiae deletion strains, locus YLR330W, strain CHS5, active compounds read low 1.01 | S. cerevisiae deletion strains, locus YLR342W, strain FKS1 (second series), active compounds read low 0.988 | S. cerevisiae deletion strains, locus YLR342W, strain FKS1, active compounds read low 1.01 | S. cerevisiae deletion strains, locus YLR357W, strain rsc2, active compounds read low 1.04 | S. cerevisiae deletion strains, locus YLR370C, strain arc18, active compounds read low 0.972 | S. cerevisiae deletion strains, locus YLR371W, strain rom2, active compounds read low 1.03 | S. cerevisiae deletion strains, locus YLR384C, strain iki3, active compounds read low 1.01 | S. cerevisiae deletion strains, locus YLR418C, strain cdc73, active compounds read low 1.06 | S. cerevisiae deletion strains, locus YML016C, strain PPZ1, active compounds read low 1.02 | S. cerevisiae deletion strains, locus YML032C, strain rad52, active compounds read low 1 | S. cerevisiae deletion strains, locus YML120C, strain ndi1, active compounds read low 0.982 | S. cerevisiae deletion strains, locus YML124C, strain tub3, active compounds read low 1.03 | S. cerevisiae deletion strains, locus YMR058W, strain fet3, active compounds read low 1.05 | S. cerevisiae deletion strains, locus YMR078C, strain ctf18, active compounds read low 1.03 | S. cerevisiae deletion strains, locus YMR125W, strain sto1, active compounds read low 1.01 | S. cerevisiae deletion strains, locus YMR129W, active compounds read low 0.998 | S. cerevisiae deletion strains, locus YMR205C, strain PFK2, active compounds read low 1.03 | S. cerevisiae deletion strains, locus YMR223W, strain ubp8, active compounds read low 1.02 | S. cerevisiae deletion strains, locus YMR231W, strain pep5, active compounds read low 1.02 | S. cerevisiae deletion strains, locus YMR263W, strain SAP30, active compounds read low 1.04 | S. cerevisiae deletion strains, locus YMR307W, strain GAS1, active compounds read low 1 | S. cerevisiae deletion strains, locus YNL067W, strain RPL9B, active compounds read low 1.03 | S. cerevisiae deletion strains, locus YNL071W, strain lat1, active compounds read low 1.03 | S. cerevisiae deletion strains, locus YNL128W, strain TEP1, active compounds read low 1.03 | S. cerevisiae deletion strains, locus YNL183C, strain NPR1, active compounds read low 0.905 | S. cerevisiae deletion strains, locus YNL209W, strain ssb2, active compounds read low 1 | S. cerevisiae deletion strains, locus YNL233W, strain BNI4, active compounds read low 1.02 | S. cerevisiae deletion strains, locus YNL248C, strain rpa49, active compounds read low 0.962 | S. cerevisiae deletion strains, locus YNL250W, strain rad50, active compounds read low 1.05 | S. cerevisiae deletion strains, locus YNL271C, strain bni1, active compounds read low 1.01 | S. cerevisiae deletion strains, locus YNL298W, strain CLA4, active compounds read low 1.01 | S. cerevisiae deletion strains, locus YNL307C, strain MCK1, active compounds read low 1.02 | S. cerevisiae deletion strains, locus YNL322C, strain KRE1 (second series), active compounds read low 1.03 | S. cerevisiae deletion strains, locus YNR049C, strain mso1, active compounds read low 0.977 | S. cerevisiae deletion strains, locus YNR052C, strain pop2, active compounds read low 1.02 | S. cerevisiae deletion strains, locus YOL006C, strain TOP1, active compounds read low 1.12 | S. cerevisiae deletion strains, locus YOL012C, strain htz1 1.9 | S. cerevisiae deletion strains, locus YOL147C, strain pex11, active compounds read low 1.02 | S. cerevisiae deletion strains, locus YOR001W, strain rrp6, active compounds read low 1.04 | S. cerevisiae deletion strains, locus YOR061W, strain CKA2, active compounds read low 1.01 | S. cerevisiae deletion strains, locus YOR069W, strain VPS5, active compounds read low 1.02 | S. cerevisiae deletion strains, locus YOR070C, strain gyp1, active compounds read low 1.02 | S. cerevisiae deletion strains, locus YOR080W, strain dia2, active compounds read low 0.995 | S. cerevisiae deletion strains, locus YOR083W, strain WHI5, active compounds read low 1.02 | S. cerevisiae deletion strains, locus YOR106W, strain vam3, active compounds read low 1.07 | S. cerevisiae deletion strains, locus YOR136W, strain idh2, active compounds read low 1.01 | S. cerevisiae deletion strains, locus YOR144C, strain elg1, active compounds read low 1.01 | S. cerevisiae deletion strains, locus YOR184W, strain ser1, active compounds read low 1 | S. cerevisiae deletion strains, locus YOR231W, strain MKK1, active compounds read low 0.981 | S. cerevisiae deletion strains, locus YOR265W, strain rbl2, active compounds read low 0.996 | S. cerevisiae deletion strains, locus YOR270C, strain vph1, active compounds read low 1.09 | S. cerevisiae deletion strains, locus YOR290C, strain snf2, active compounds read low 1 | S. cerevisiae deletion strains, locus YOR316C, strain cot1, active compounds read low 1.02 | S. cerevisiae deletion strains, locus YPL051W, strain arl3, active compounds read low 0.99 | S. cerevisiae deletion strains, locus YPL055C, strain LGE1, active compounds read low 1.01 | S. cerevisiae deletion strains, locus YPL078C, strain atp4, active compounds read low 1.04 | S. cerevisiae deletion strains, locus YPL106C, strain sse1, active compounds read low 1.01 | S. cerevisiae deletion strains, locus YPL240C, strain hsp82, active compounds read low 0.989 | S. cerevisiae deletion strains, locus YPL241C, strain CIN2, active compounds read low 1.01 | S. cerevisiae deletion strains, locus YPL256C, strain CLN2, active compounds read low 0.964 | S. cerevisiae deletion strains, locus YPR119W, strain clb2, active compounds read low 1.02 | S. cerevisiae deletion strains, locus YPR141C, strain kar3, active compounds read low 1.02 | S. cerevisiae deletion strains, locus YPR163C, strain tif3, active compounds read low 1.03 | S. cerevisiae deletion strains, locus YPR167C, strain met16, active compounds read low 1.02 | S. cerevisiae deletion strains, strain wtn01, active compounds read low 1.02 | S. cerevisiae strains, strain wild type, active compounds read low 1.02
